Several values for one entry are separate records, joined by “and”; a condition that tells them apart may be missing. Identical values can stand only once. Activity calls are given as the source filed them. How the source made its calls: active means hit-call score of the fitted dose curve at least 0.9, where 1 is the maximum; inactive means score below 0.9.
Tests used:
[1] = read-out: Macrophage colony-stimulating factor (MCSF), CSF1 (gene 1435); assay: BSK_hDFCGF_MCSF: BioMAP Diversity Plus: hDFCGF Assay for Macrophage colony-stimulating factor (MCSF) Biomarker Activity (AID 2283060); details: primary human foreskin fibroblasts; actives raise or lower the signal
Summary of the method: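 Human foreskin fibroblast primary cultures; M-CSF measured by ELISA 24 hours after chemical dosing. Bidirectional fitting relative to DMSO, with overt cytotoxicity tracked by parallel SRB total-protein staining (0.1% SRB, 10% TCA fixation, 560 nm).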

[2] = BSK_hDFCGF_SRB: Viability Assessment in the BioMAP Diversity Plus: hDFCGF Assay (AID 2283061); details: primary human foreskin fibroblasts;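 further: cells exposed to compound for 24 h before the read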
Summary of the method: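 Human foreskin fibroblasts in 96-well plates were treated 24 h. Total protein was measured by 0.1% SRB staining after 10% TCA fixation, read at 560 nm. Data were fitted bidirectionally against DMSO.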

[3] = read-out: TIMP metallopeptidase inhibitor 1 (TIMP1), TIMP1 (gene 7076); assay: BSK_hDFCGF_TIMP1: BioMAP Diversity Plus: hDFCGF Assay for TIMP metallopeptidase inhibitor 1 (TIMP1) Biomarker Activity (AID 2283062); details: primary human foreskin fibroblasts; actives raise or lower the signal
Summary of the method: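 Human foreskin fibroblast primary cultures dosed for 24 h; secreted/surface TIMP-1 quantified by ELISA. Bidirectional curve fitting against DMSO baseline; cytotoxicity tracked in parallel cultures by SRB total-protein staining.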

[4] = read-out: Matrix Metallopeptidase 1 (MMP1), MMP1 (gene 4312); assay: BSK_hDFCGF_MMP1: BioMAP Diversity Plus: hDFCGF Assay for Matrix Metallopeptidase 1 (MMP1) Biomarker Activity (AID 2283064); details: primary human foreskin fibroblasts; actives raise or lower the signal
Summary of the method: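 ELISA read-out of MMP1 from human foreskin fibroblasts (primary skin cells), 24 h post-dose. Gain or loss of signal was fitted bidirectionally versus DMSO negative control; cytotoxicity was checked by SRB in parallel cultures.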

[5] = read-out: Vascular cell adhesion molecule 1 (VCAM1), VCAM1 (gene 7412); assay: BSK_hDFCGF_VCAM1: BioMAP Diversity Plus: hDFCGF Assay for Vascular cell adhesion molecule 1 (VCAM1) Biomarker Activity (AID 2283065); details: primary human foreskin fibroblasts; actives raise or lower the signal;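 on AC50: VCAM-1 protein level quantified by ELISA after 24 h chemical exposure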
Summary of the method: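 Human foreskin fibroblast primary cells dosed with chemical, VCAM-1 measured by ELISA at 24 h. Bidirectional curve fitting relative to DMSO as negative control/baseline.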

[6] = read-out: Plasminogen activator inhibitor-1 (PAI1), SERPINE1 (gene 5054); assay: BSK_hDFCGF_PAI1: BioMAP Diversity Plus: hDFCGF Assay for Plasminogen activator inhibitor-1 (PAI1) Biomarker Activity (AID 2283066); details: primary human foreskin fibroblasts; actives raise or lower the signal
Summary of the method: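 ELISA readout of PAI-1 from primary human skin fibroblast cultures, 24 h after compound addition. Gain or loss of signal was fitted bidirectionally against DMSO baseline.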

[7] = read-out: Intercellular Adhesion Molecule 1 (ICAM1), ICAM1 (gene 3383); assay: BSK_KF3CT_ICAM1: BioMAP Diversity Plus: KF3CT Assay for Intercellular Adhesion Molecule 1 (ICAM1) Biomarker Activity (AID 2283067); details: primary human keratinocytes with fibroblasts; actives raise or lower the signal
Summary of the method: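 Human keratinocyte–foreskin fibroblast co-culture was treated for 24 h. Cell-surface ICAM-1 was quantified by ELISA, fitted bidirectionally relative to DMSO. Cytotoxicity was checked in parallel cultures by SRB total-protein staining.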

[8] = read-out: Interferon-gamma inducible Protein 10 (IP10), CXCL10 (gene 3627); assay: BSK_KF3CT_IP10: BioMAP Diversity Plus: KF3CT Assay for Interferon-gamma inducible Protein 10 (IP10) Biomarker Activity (AID 2283068); details: primary human keratinocytes with fibroblasts; actives raise or lower the signal
Summary of the method: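 KF3CT co-culture (keratinocytes + foreskin fibroblasts), 24 h compound, IP-10 by ELISA; bidirectional fit vs DMSO baseline.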

[9] = BSK_KF3CT_SRB: Viability Assessment in the BioMAP Diversity Plus: KF3CT Assay (AID 2283069); details: primary human keratinocytes with fibroblasts;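 further: total protein by sulforhodamine B staining as a cytotoxicity measure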
Summary of the method: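 SRB read-out at 560 nm (0.1% stain, TCA-fixed cells) gauges overt cytotoxicity in a human skin keratinocyte–fibroblast co-culture 24 h post-dosing. Signal change was fitted bidirectionally relative to DMSO control.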

[10] = read-out: Interleukin-1 alpha (IL1a), IL1A (gene 3552); assay: BSK_KF3CT_IL1a: BioMAP Diversity Plus: KF3CT Assay for Interleukin-1 alpha (IL1a) Biomarker Activity (AID 2283070); details: primary human keratinocytes with fibroblasts; actives raise or lower the signal
Summary of the method: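 Primary skin co-culture (keratinocytes, foreskin fibroblasts), 24 h exposure; ELISA for IL-1a; bidirectional curve fit vs DMSO.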

[11] = read-out: TIMP metallopeptidase inhibitor 2 (TIMP2), TIMP2 (gene 7077); assay: BSK_KF3CT_TIMP2: BioMAP Diversity Plus: KF3CT Assay for TIMP metallopeptidase inhibitor 2 (TIMP2) Biomarker Activity (AID 2283071); details: primary human keratinocytes with fibroblasts; actives raise or lower the signal
Summary of the method: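 ELISA readout of TIMP-2 in keratinocyte plus foreskin fibroblast co-cultures (human skin primary cells), 24 h post-dose. Gain or loss of signal fitted relative to DMSO.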

[12] = read-out: Transforming growth factor beta 1 (TGFb1), TGFB1 (gene 7040); assay: BSK_KF3CT_TGFb1: BioMAP Diversity Plus: KF3CT Assay for Transforming growth factor beta 1 (TGFb1) Biomarker Activity (AID 2283072); details: primary human keratinocytes with fibroblasts; actives raise or lower the signal
Summary of the method: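 Read-out: ELISA for TGF-b1 in keratinocyte/foreskin fibroblast human skin co-culture, 24 h after dosing; bidirectional curve fit vs DMSO baseline; gain or loss of signal scored.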

[13] = read-out: C-C motif chemokine 2 (Homo sapiens) (UniProt P13500); assay: BSK_KF3CT_MCP1: BioMAP Diversity Plus: KF3CT Assay for Monocyte Chemoattractant Protein 1 (MCP1/CCL2) Biomarker Activity (AID 2283073); details: primary human keratinocytes with fibroblasts; actives raise or lower the signal
Summary of the method: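 Human keratinocyte–foreskin fibroblast co-culture; MCP-1 measured by ELISA 24 h after dosing. Bidirectional fit vs DMSO; cytotoxicity tracked by SRB total protein in parallel cultures.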

[14] = read-out: Matrix Metallopeptidase 9 (MMP9), MMP9 (gene 4318); assay: BSK_KF3CT_MMP9: BioMAP Diversity Plus: KF3CT Assay for Matrix Metallopeptidase 9 (MMP9) Biomarker Activity (AID 2283074); details: primary human keratinocytes with fibroblasts; actives raise or lower the signal;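 on AC50: MMP9 protein level quantified by ELISA in the co-culture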
Summary of the method: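 ELISA read-out of MMP-9 at 24 h post-dosing in a co-culture of human skin keratinocytes and foreskin fibroblasts. Gain or loss of signal was fitted in both directions against DMSO.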

[15] = read-out: urokinase plasminogen activator (uPA), PLAU (gene 5328); assay: BSK_KF3CT_uPA: BioMAP Diversity Plus: KF3CT Assay for urokinase plasminogen activator (uPA) Biomarker Activity (AID 2283075); details: primary human keratinocytes with fibroblasts; actives raise or lower the signal
Summary of the method: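 Skin co-culture (keratinocytes + foreskin fibroblasts), human primary; 24 h post-dose; uPA by ELISA; gain/loss fit vs DMSO baseline.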

[16] = read-out: CD40, CD40 (gene 958); assay: BSK_LPS_CD40: BioMAP Diversity Plus: LPS Assay for CD40 Biomarker Activity (AID 2283076); details: primary human HUVEC with PBMC; actives raise or lower the signal
Summary of the method: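 HUVEC plus PBMC co-culture stimulated with LPS; CD40 quantified by ELISA 24 h after compound dosing. Fitting was bidirectional relative to DMSO. SRB staining of parallel cultures flagged overt cytotoxicity.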

[17] = BSK_LPS_SRB: Viability Assessment in the BioMAP Diversity Plus: LPS Assay (AID 2283079); details: primary human HUVEC with PBMC;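 further: total protein by sulforhodamine B absorbance as a cytotoxicity measure; measured one day after compound addition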
Summary of the method: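 Co-culture of human umbilical vein endothelial cells and PBMC, read 24 h after dosing. Total protein by 0.1% SRB staining after 10% TCA fixation, absorbance at 560 nm; bidirectional fit against DMSO.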

**Q.** What does the source list for CC(C)(C)c1cccc(O)c1?
**A.** outcome [1]: inactive; outcome [2]: inactive; outcome [3]: inactive; outcome [4]: inactive; outcome [5]: inactive; outcome [6]: inactive; outcome [7]: inactive; outcome [8]: inactive; outcome [9]: inactive; outcome [10]: inactive; outcome [11]: inactive; outcome [12]: inactive; outcome [13]: inactive; outcome [14]: inactive; outcome [15]: inactive; outcome [16]: inactive; outcome [17]: inactive

**Q.** What does the source list for C[C@]12CC[C@@H]3c4ccc(O)cc4CC[C@H]3[C@@H]1CC[C@@H]2O?
**A.** outcome [1]: inactive; outcome [2]: inactive; outcome [3]: inactive; outcome [4]: inactive; AC50 [5]: 20 µM (active); outcome [6]: inactive; outcome [7]: inactive; outcome [8]: inactive; outcome [9]: inactive; outcome [10]: inactive; outcome [11]: inactive; outcome [12]: inactive; outcome [13]: inactive; outcome [14]: inactive; outcome [15]: inactive; outcome [16]: inactive; AC50 [17]: 12 µM (active)

**Q.** Which results are given for c1ccc2c(c1)-c1ccc3ccc4cccc5cc-2c1c3c45?
**A.** AC50 [1]: 86.5 nM (active); outcome [2]: inactive; outcome [3]: inactive; outcome [4]: inactive; outcome [5]: inactive; outcome [6]: inactive; outcome [7]: inactive; outcome [8]: inactive; outcome [9]: inactive; outcome [10]: inactive; AC50 [11]: 825 nM (active); outcome [12]: inactive; AC50 [13]: 238 nM (active); outcome [14]: inactive; outcome [15]: inactive; AC50 [16]: 2.76 µM (active); outcome [17]: inactive

**Q.** With CC1=CC(C)C(C=O)C(C)C1 (stereo unspecified) (tested in a mixture with another compound) as the molecule, how does the outcome [1] read?
**A.** inactive

**Q.** What about the outcome [2] of the same molecule?
**A.** inactive

**Q.** And the outcome [3]?
**A.** inactive

**Q.** What about the outcome [4] of the same molecule?
**A.** inactive

**Q.** And the outcome [5]?
**A.** inactive

**Q.** And the outcome [6]?
**A.** inactive

**Q.** And the outcome [7]?
**A.** inactive

**Q.** What about the outcome [8] of the same molecule?
**A.** inactive

**Q.** What about the outcome [9] of the same molecule?
**A.** inactive

**Q.** And the outcome [10]?
**A.** inactive

**Q.** And the outcome [11]?
**A.** inactive

**Q.** What about the outcome [12] of the same molecule?
**A.** inactive

**Q.** And the outcome [13]?
**A.** inactive

**Q.** What about the outcome [14] of the same molecule?
**A.** inactive

**Q.** And the outcome [15]?
**A.** inactive

**Q.** What about the outcome [16] of the same molecule?
**A.** inactive

**Q.** What about the outcome [17] of the same molecule?
**A.** inactive

**Q.** With CC/C(=C(\c1ccccc1)c1ccc(OCCN(C)C)cc1)c1ccccc1 as the molecule, how does the AC50 [1] read?
**A.** 7.77 µM (active) and 7.23 µM (active)

**Q.** What about the AC50 [2] of the same molecule?
**A.** 6.75 µM (active) and 6.55 µM (active)

**Q.** What about the AC50 [3] of the same molecule?
**A.** 8.65 µM (active) and 11.5 µM (active)

**Q.** What about the AC50 [4] of the same molecule?
**A.** 10.1 µM (active) and 11.1 µM (active)

**Q.** And the AC50 [5]?
**A.** 9.88 µM (active) and 9.9 µM (active)

**Q.** And the AC50 [6]?
**A.** 7.69 µM (active) and 7.18 µM (active)

**Q.** What about the AC50 [7] of the same molecule?
**A.** 9.03 µM (active) and 8.65 µM (active)

**Q.** What about the AC50 [8] of the same molecule?
**A.** 10.1 µM (active) and 7.37 µM (active)

**Q.** And the AC50 [9]?
**A.** 6.49 µM (active) and 9.44 µM (active)

**Q.** What about the AC50 [10] of the same molecule?
**A.** 8.27 µM (active) and 11.2 µM (active)

**Q.** What about the AC50 [11] of the same molecule?
**A.** 7.86 µM (active) and 9.54 µM (active)

**Q.** And the AC50 [12]?
**A.** 8.7 µM (active) and 6.05 µM (active)

**Q.** What about the AC50 [13] of the same molecule?
**A.** 5.98 µM (active) and 7.88 µM (active)

**Q.** What about the AC50 [14] of the same molecule?
**A.** 7.84 µM (active) and 8.19 µM (active)

**Q.** And the AC50 [15]?
**A.** 9.92 µM (active) and 9.67 µM (active)

**Q.** And the AC50 [16]?
**A.** 7.05 µM (active) and 5.81 µM (active)

**Q.** And the AC50 [17]?
**A.** 9.77 µM (active) and 10.4 µM (active)

**Q.** What does the source list for O=S(=O)(O)C(F)(F)C(F)(F)OC(F)(F)C(F)(F)F?
**A.** outcome [1]: inactive; outcome [2]: inactive; outcome [3]: inactive; outcome [4]: inactive; outcome [5]: inactive; outcome [6]: inactive; outcome [7]: inactive; outcome [8]: inactive; outcome [9]: inactive; outcome [10]: inactive; outcome [11]: inactive; outcome [13]: inactive; outcome [14]: inactive; outcome [15]: inactive; outcome [16]: inactive; outcome [17]: inactive

— PubChem BioAssay (EPA / NIEHS)
